# Reference: the supplement of paper PMC9262897, “Low-cost anti-mycobacterial drug discovery using engineered E. coli” (Nature Communications, 2022)
# Structures can show the parent of a compound that is named as a salt. ± gives the standard deviation of the averaged measurements.
# How the values were obtained:
# Experiment in all cases: growth (OD600 after 10 h); higher = more growth (less inhibition)
# [1] = test system: E. coli TESEC Alr+ wild-type control; conditions: compound 0.1 mM; raw OD600 reference: median of DMSO wells 0.241, cell-free background 0.041
# Protocol: (§1)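 TESEC Mtb Alr E. coli, or the Alr+ wild-type control, in 384-well plates with Prestwick library compounds at 0.1 mM and 1% DMSO, across arabinose induction levels of 1E3 to 1E7 nM. Growth is read as OD600 after 10 h at 37 °C in triplicate biological replicates.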
# E. coli TESEC Mtb Alr [2] = conditions: compound 0.1 mM
# Protocol: as §1
# E. coli TESEC Mtb Asd = conditions: compound 0.1 mM
# Protocol: (§2)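 TESEC E. coli strains in which the native enzyme is deleted and replaced by arabinose-inducible Mtb Asd, DapB, CysH or TrpD, each grown in its selective medium. Strains were screened against the Prestwick library at 0.1 mM and 1% DMSO in 384-well format at low and high arabinose induction. Growth is read as OD600 after 10 h in triplicate.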
# E. coli TESEC Mtb DapB = conditions: compound 0.1 mM
# Protocol: as §2
# [3] = test system: E. coli TESEC Alr+ wild-type control; conditions: compound 0.1 mM; raw OD600 reference: median of DMSO wells 0.49, cell-free background 0.052
# Protocol: (§3)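 TESEC Mtb Alr E. coli (ΔaraC ΔtolC ΔentC Δalr ΔdadX, arabinose-inducible Mtb Alr) or the Alr+ wild-type control strain, grown in defined M9-fructose medium without D-alanine in 96-well plates with Prestwick library compounds at 0.1 mM and 1% DMSO. Low Alr induction is 0.1 µM arabinose and high induction is 10 mM arabinose.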
# E. coli TESEC Mtb Alr [4] = conditions: compound 0.1 mM; remark: listed apart in the source
# Protocol: as §3
# [5] = arabinose 1000 nM, raw OD600 reference: median of DMSO wells 0.294, cell-free background 0.041
# [6] = arabinose 10000 nM, raw OD600 reference: median of DMSO wells 0.264, cell-free background 0.041
# [7] = arabinose 100000 nM, raw OD600 reference: median of DMSO wells 0.201, cell-free background 0.041
# [8] = arabinose 1000000 nM, raw OD600 reference: median of DMSO wells 0.193, cell-free background 0.041
# [9] = arabinose 10000000 nM, raw OD600 reference: median of DMSO wells 0.146, cell-free background 0.041
# [10] = arabinose induction (level): High, raw OD600 reference: median of DMSO wells 0.331, cell-free background 0.041
# [11] = arabinose induction (level): Low, raw OD600 reference: median of DMSO wells 0.417, cell-free background 0.041
# [12] = arabinose induction (level): High, raw OD600 reference: median of DMSO wells […], cell-free background 0.041
# [13] = arabinose induction (level): Low, raw OD600 reference: median of DMSO wells 0.227, cell-free background 0.041
# [14] = arabinose 100 nM, raw OD600 reference: median of DMSO wells 0.413, cell-free background 0.052
# [15] = arabinose 10000000 nM, raw OD600 reference: median of DMSO wells […], cell-free background 0.052
SMILES,growth [1],growth (E. coli TESEC Mtb Alr [2]; [5]),growth (E. coli TESEC Mtb Alr [2]; [6]),growth (E. coli TESEC Mtb Alr [2]; [7]),growth (E. coli TESEC Mtb Alr [2]; [8]),growth (E. coli TESEC Mtb Alr [2]; [9]),growth (E. coli TESEC Mtb Asd; [10]),growth (E. coli TESEC Mtb Asd; [11]),growth (E. coli TESEC Mtb DapB; [12]),growth (E. coli TESEC Mtb DapB; [13]),growth [3],growth (E. coli TESEC Mtb Alr [4]; [14]),growth (E. coli TESEC Mtb Alr [4]; [15])
O=c1[nH]cnc2c1ncn2[C@H]1CC[C@@H](CO)O1 [Didanosine],0.18 ± 0.011,0.293 ± 0.023,0.27 ± 0.0051,0.16 ± 0.015,0.149 ± 0.0069,0.199 ± 0.0058,0.157 ± 0.0043,0.165 ± 0.013,0.18 ± 0.011,0.196 ± 0.048,0.503 ± 0.045,0.425 ± 0.0085,0.225 ± 0.019
CN(C)CCCN1c2ccccc2Sc2ccccc21 [Promazine hydrochloride],0.189 ± 0.0053,0.227 ± 0.011,0.2724 ± 0.002,0.192 ± 0.01,0.129 ± 0.0026,0.158 ± 0.004,0.187 ± 0.03,0.261 ± 0.023,0.195 ± 0.017,0.254 ± 0.033,0.523 ± 0.031,0.415 ± 0.0068,0.273 ± 0.0038
CO/N=C(\C(=O)N[C@@H]1C(=O)N2C(C(=O)O)=C(C[N+]3(C)CCCC3)CS[C@H]12)c1csc(N)n1 [Cefepime hydrochloride],0.0426 ± 0.00078,0.0381 ± 0.00085,0.0472 ± 0.0016,0.03857 ± 0.00031,0.0612 ± 0.0025,0.048 ± 0.00053,0.197 ± 0.017,0.188 ± 0.012,0.182 ± 0.0028,0.173 ± 0.011,0.0488 ± 0.0038,0.0455 ± 0.00017,0.0731 ± 0.0077
CCN(CC)CCOC(=O)C(c1ccccc1)c1ccccc1 [Adiphenine hydrochloride],0.222 ± 0.0088,0.309 ± 0.033,0.252 ± 0.004,0.168 ± 0.0062,0.14 ± 0.0034,0.142 ± 0.0034,0.197 ± 0.033,0.382 ± 0.069,0.165 ± 0.0095,0.223 ± 0.046,0.494 ± 0.04,0.414 ± 0.0051,0.313 ± 0.051
O=C(NCCNCC(O)COc1ccc(O)cc1)N1CCOCC1 (centres undefined) [Xamoterol hemifumarate],0.241 ± 0.013,0.303 ± 0.014,0.272 ± 0.0074,0.195 ± 0.022,0.19 ± 0.0053,0.138 ± 0.0031,0.447 ± 0.069,0.463 ± 0.043,0.21 ± 0.0088,0.232 ± 0.024,0.631 ± 0.0095,0.405 ± 0.016,0.326 ± 0.0053
CN(C)CCOC(C)(c1ccccc1)c1ccccn1 (centres undefined) [Doxylamine succinate],0.236 ± 0.0058,0.288 ± 0.016,0.249 ± 0.0028,0.19 ± 0.025,0.164 ± 0.0088,0.141 ± 0.0072,0.301 ± 0.028,0.374 ± 0.071,0.179 ± 0.019,0.206 ± 0.011,0.51 ± 0.06,0.41 ± 0.0066,0.353 ± 0.0099
O=c1[nH]cc(F)c(=O)[nH]1 [5-fluorouracil],0.122 ± 0.0069,0.155 ± 0.012,0.148 ± 0.0051,0.0825 ± 0.0014,0.0827 ± 0.0053,0.08963 ± 0.00055,0.193 ± 0.013,0.238 ± 0.015,0.151 ± 0.011,0.142 ± 0.013,0.556 ± 0.066,0.359 ± 0.041,0.134 ± 0.013
CCCOc1ccccc1-c1nc2[nH]nnc2c(=O)[nH]1 [Zaprinast],0.205 ± 0.0049,0.229 ± 0.0072,0.257 ± 0.0057,0.162 ± 0.016,0.173 ± 0.0024,0.138 ± 0.0042,0.268 ± 0.029,0.313 ± 0.046,0.191 ± 0.0075,0.199 ± 0.024,0.507 ± 0.057,0.396 ± 0.0084,0.289 ± 0.0088
